Results filed as inconclusive are left out. The source made the active and inactive calls. Rule for the calls, unless noted: active = hit-call score of the fitted dose curve at least 0.9, where 1 is the maximum; inconclusive = response in the unintended direction; inactive = score below 0.9.
Key:
[1] = TOX21_p53_BLA_p2_viability: Viability Assessment in the Tox21 HCT-116 p53 Agonism Beta-lactamase Assay, Phase 2 (AID 2283591);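 note: actives lower the ATP signal meaning cytotoxicity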
Summary of the method: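 Cytotoxicity readout: CellTiter-Glo ATP luminescence, 30 min at room temperature, after the beta-lactamase read. Cells were HCT116 exposed 16 h at 37C to compounds pin-transferred at 217-fold dilution from DMSO stocks.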

[2] = biological target: Cellular tumor antigen p53 (Homo sapiens) (UniProt P04637); assay: TOX21_p53_BLA_p2_ratio: Tox21 HCT-116 p53 Agonism Beta-lactamase Assay, Ratio, Phase 2 (AID 2283592)
Summary of the method: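 Readout: blue/green (460/530 nm) FRET emission ratio after 2 h CCF4-AM loading at room temperature, excitation 405 nm. HCT116 p53 bla cells, 16 h compound exposure at 37C, 5% CO2; agonist direction fitted against DMSO baseline.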

[3] = TOX21_p53_BLA_p3_viability: Viability Assessment in the Tox21 HCT-116 p53 Agonism Beta-lactamase Assay, Phase 3 (AID 2283593);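 note: cells exposed to compound for 16 h before reading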
Summary of the method: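 Cellular ATP was quantified by CellTiter-Glo luminescence, read after 30 min at room temperature. Beforehand, HCT116 cells (4000/well) received compound 5 h post-seeding, 217-fold diluted from DMSO, then incubated 16 h at 37C.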

[4] = biological target: Cellular tumor antigen p53 (Homo sapiens) (UniProt P04637); assay: TOX21_p53_BLA_p3_ratio: Tox21 HCT-116 p53 Agonism Beta-lactamase Assay, Ratio, Phase 3 (AID 2283596)
Summary of the method: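 Cells were seeded at 4000/well, rested 5 h at 37C, then dosed with DMSO compound solutions (217-fold dilution) for 16 h. CCF4-AM substrate was loaded for 2 h at room temperature, and the 460/530 nm emission ratio was fitted for gain of signal versus DMSO.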

[5] = TOX21_p53_BLA_p4_viability: Viability Assessment in the Tox21 HCT-116 p53 Agonism Beta-lactamase Assay, Phase 4 (AID 2283597);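 note: hits lower the luminescence signal meaning cytotoxicity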
Summary of the method: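 ATP content by CellTiter-Glo luminescence, 30 min RT, read after the beta-lactamase ratio step. Cells: HCT116, 4000/well, compound added after 5 h, exposure 16 h at 37C. Signal loss = reduced viability.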

[6] = TOX21_p53_BLA_p5_viability: Viability Assessment in the Tox21 HCT-116 p53 Agonism Beta-lactamase Assay, Phase 5 (AID 2283600)
Summary of the method: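 ATP luminescence (CellTiter-Glo, 30 min, RT) served as the viability read-out, with loss of signal indicating cytotoxicity. Compounds in DMSO were pinned at a 217-fold dilution onto 4000 cells/well and incubated 16 h, 37C.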

[7] = biological target: Cellular tumor antigen p53 (Homo sapiens) (UniProt P04637); assay: TOX21_p53_BLA_p4_ratio: Tox21 HCT-116 p53 Agonism Beta-lactamase Assay, Ratio, Phase 4 (AID 2283601)
Summary of the method: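 Signal is the blue/green (460nm/530nm) ratio of cleaved versus uncleaved CCF4-AM substrate, read after 2 h substrate loading. Cells were HCT116 carrying the p53-responsive beta-lactamase reporter, dosed 16 h at 37C, 5% CO2; CellTiter-Glo measured in parallel.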

PGR (gene 5241) [8] = biological target: PGR (gene 5241) (UniProt P06401); assay: TOX21_PR_BLA_Followup_Agonist_ratio: Tox21 HEK293 Progesterone Receptor (PR) Agonism Beta-lactamase Follow-Up Assay, Ratio (AID 2283933)
Summary of the method: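 Read-out: ratio of cleaved (ch2) to uncleaved (ch1) beta-lactamase substrate fluorescence, gain-of-signal relative to DMSO baseline. Cells: PR-UAS-bla HEK293T, 2% charcoal-stripped FBS; compound exposure 16 hr, 37C; substrate 2 hr, RT.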

PGR (gene 5241) [9] = biological target: PGR (gene 5241) (UniProt P06401); assay: TOX21_PR_BLA_Followup_Antagonist_ratio: Tox21 HEK293 Progesterone Receptor (PR) Antagonism Beta-lactamase Follow-Up Assay, Ratio (AID 2283934)
Summary of the method: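 Read-out: blue/green beta-lactamase FRET ratio (cleaved ch2 over uncleaved ch1), fitted relative to DMSO baseline. Cells: PR-UAS-bla HEK293T, GAL4-UAS reporter, stimulated with 1 nM R5020 final; 16 hr compound exposure, 37C.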

[10] = TOX21_PR_BLA_Followup_Agonist_viability: Viability Assessment in the Tox21 HEK293 Progesterone Receptor (PR) Agonism Beta-lactamase Follow-Up Assay (AID 2283935);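 note: signal loss means lower viability so actives are cytotoxic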
Summary of the method: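 Luminescent ATP quantitation (CellTiter-Glo, 30 min, room temperature) in the same wells as the beta-lactamase read, on PR-UAS-bla HEK293T cells exposed to compound for 16 hr at 37C in 2% charcoal-stripped serum.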

PGR (gene 5241) [11] = biological target: PGR (gene 5241) (UniProt P06401); assay: TOX21_PR_LUC_Followup_Agonist: Tox21 HEK293 Progesterone Receptor (PR) Agonism Luciferase Follow-Up Assay (AID 2283937; active = hit-call score of the fitted dose curve at least 0.9, where 1 is the maximum; inactive = score below 0.9)
Summary of the method: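 Luminescence read-out (ONE-Glo, 30 min at room temperature) of PR-driven luciferase in HEK293-PR-A-luc cells after 16 h compound exposure at 37C; gain of signal fitted relative to DMSO baseline.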

[12] = TOX21_PR_LUC_Followup_Antagonist_viability: Viability Assessment in the Tox21 HEK293 Progesterone Receptor (PR) Antagonism Luciferase Follow-Up Assay (AID 2283940)
Summary of the method: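 Read-out: CellTiter-Glo ATP luminescence, loss of signal taken as reduced viability. Cells: HEK293-PR-A-luc, 3,000/well, 5 h settling, then 16 h compound exposure at 37C, 0% CO2.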

[13] = TOX21_PR_LUC_Followup_Agonist_viability: Viability Assessment in the Tox21 HEK293 Progesterone Receptor (PR) Agonism Luciferase Follow-Up Assay (AID 2283941);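 note: loss of signal means cytotoxicity so actives lower viability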
Summary of the method: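 Cytotoxicity counter-screen: ATP content by CellTiter-Glo luminescence, loss of signal = reduced viability. HEK293-PR-A-luc, 3,000 cells/well, compound exposure 16 h, 37C.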

Measured: outcome

Chain of Cellular tumor antigen p53 (Homo sapiens) (P04637 whole entry, looked up): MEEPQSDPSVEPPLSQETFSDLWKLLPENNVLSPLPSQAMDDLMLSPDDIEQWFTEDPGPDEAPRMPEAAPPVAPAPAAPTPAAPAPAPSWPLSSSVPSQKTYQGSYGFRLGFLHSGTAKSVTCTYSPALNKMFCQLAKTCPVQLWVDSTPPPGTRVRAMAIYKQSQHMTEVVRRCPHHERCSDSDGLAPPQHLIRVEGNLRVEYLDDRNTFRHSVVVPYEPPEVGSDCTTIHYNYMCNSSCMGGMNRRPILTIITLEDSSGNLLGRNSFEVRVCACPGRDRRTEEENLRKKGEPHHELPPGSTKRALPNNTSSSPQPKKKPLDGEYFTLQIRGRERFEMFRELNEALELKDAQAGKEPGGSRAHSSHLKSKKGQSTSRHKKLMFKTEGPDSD
Chain of PGR (gene 5241) (P06401 whole entry, looked up, the tested form may be a part): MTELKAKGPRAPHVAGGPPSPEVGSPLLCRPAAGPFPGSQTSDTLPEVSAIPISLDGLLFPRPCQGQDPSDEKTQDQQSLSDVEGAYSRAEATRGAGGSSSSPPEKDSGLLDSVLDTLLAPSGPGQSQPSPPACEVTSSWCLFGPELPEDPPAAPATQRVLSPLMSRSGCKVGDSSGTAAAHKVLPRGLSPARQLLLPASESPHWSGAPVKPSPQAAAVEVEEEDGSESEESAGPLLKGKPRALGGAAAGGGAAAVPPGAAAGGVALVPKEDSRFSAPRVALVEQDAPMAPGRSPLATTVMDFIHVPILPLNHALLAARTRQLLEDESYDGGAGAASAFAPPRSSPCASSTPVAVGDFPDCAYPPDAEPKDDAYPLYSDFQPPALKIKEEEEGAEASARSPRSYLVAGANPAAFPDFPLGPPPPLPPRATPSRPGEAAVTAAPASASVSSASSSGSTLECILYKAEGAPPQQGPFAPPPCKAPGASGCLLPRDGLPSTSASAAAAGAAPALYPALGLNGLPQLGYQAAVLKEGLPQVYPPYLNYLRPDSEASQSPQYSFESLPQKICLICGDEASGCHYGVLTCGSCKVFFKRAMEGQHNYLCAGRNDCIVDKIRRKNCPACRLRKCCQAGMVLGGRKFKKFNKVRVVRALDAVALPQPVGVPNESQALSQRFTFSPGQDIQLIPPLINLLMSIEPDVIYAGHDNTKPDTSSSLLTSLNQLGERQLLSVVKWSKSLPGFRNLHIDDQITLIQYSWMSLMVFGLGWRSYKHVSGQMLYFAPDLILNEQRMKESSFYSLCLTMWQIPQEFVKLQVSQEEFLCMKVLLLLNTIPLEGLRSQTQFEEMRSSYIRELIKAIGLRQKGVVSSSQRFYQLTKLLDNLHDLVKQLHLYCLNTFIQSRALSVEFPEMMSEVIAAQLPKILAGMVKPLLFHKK

COc1ccc(CN2CCNCC2)c(OC)c1OC
inactive: [1] | [2] | [3] | [4] | [5] | [6] | [7]

CC(=O)O[C@H]1CC[C@@]2(C)C(=CC[C@@H]3[C@@H]2CC[C@]2(C)C(=O)CC[C@@H]32)C1
inactive: all assays above

COc1cc(N)c(Cl)cc1C(=O)NC1CN2CCC1CC2 (stereo unspecified)
inactive: [1] | [2] | [3] | [4] | [5] | [7]

From PubChem BioAssay (EPA / NIEHS)
